According to PubChem BioAssay (NCATS):
Results filed as inconclusive are left out. Activity calls are given as the source filed them. Calls come from the whole dose curve; as a rule, active = well fitted curve in the direction sought with a large enough effect; inconclusive = small, poorly fitted or top-dose-only effect, or another doubt; inactive = no such curve, though single readings can be large; an effect the other way counts as inactive or inconclusive.

How the values were obtained:
[1] = Quantitative High-Throughput drug screen in 47 multiple myeloma cell lines against the NCATS MIPE library collection: EJM_DSMZ cell viability assay (AID 1918926; note: nearly all actives have a fitted effect of over 30% in size)
How it was run: (§1)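 Relative luminescence from CellTiter-Glo served as the viability signal, referenced to DMSO-treated (100%) and cell-free medium (0%) controls. Treatment lasted 48 hours at 37C with 500 cells per well.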

[2] = Quantitative High-Throughput drug screen in 47 multiple myeloma cell lines against the NCATS MIPE library collection: AMO1_DSMZ cell viability assay (AID 1918927; note: nearly all actives have a fitted effect of over 30% in size)
How it was run: as §1

[3] = Quantitative High-Throughput drug screen in 47 multiple myeloma cell lines against the NCATS MIPE library collection: ARD_JJKsccE7 cell viability assay (AID 1918929)
How it was run: as §1

[4] = Quantitative High-Throughput drug screen in 47 multiple myeloma cell lines against the NCATS MIPE library collection: Karpas620_DSMZ cell viability assay (AID 1918959); note: nearly all actives have a fitted effect of over 30% in size
How it was run: (§2)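 Steps: seed 500 cells per well; pin-transfer MIPE 4.0 library; incubate 48 h at 37C, 5% CO2, humidified; add CellTiter-Glo, 5 min room temperature; read luminescence.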

[5] = Quantitative High-Throughput drug screen in 47 multiple myeloma cell lines against the NCATS MIPE library collection: KMM1_JCRB cell viability assay (AID 1918960); note: nearly all actives have a fitted effect of over 30% in size
How it was run: (§3)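 CellTiter-Glo luminescence after 48 h exposure gives viability, scaled between DMSO-only (100%) and media-only (0%) controls. Library compounds are pinned onto 500 myeloma cells per well, incubated at 37C with 5% CO2.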

[6] = Quantitative High-Throughput drug screen in 47 multiple myeloma cell lines against the NCATS MIPE library collection: KHM11_PLB cell viability assay (AID 1918962); note: nearly all actives have a fitted effect of over 35% in size
How it was run: as §2

[7] = Quantitative High-Throughput drug screen in 47 multiple myeloma cell lines against the NCATS MIPE library collection: JIM3_ECACC cell viability assay (AID 1918963; note: nearly all actives have a fitted effect of over 35% in size)
How it was run: as §2

[8] = Quantitative High-Throughput drug screen in 47 multiple myeloma cell lines against the NCATS MIPE library collection: JIM1_ECACC cell viability assay (AID 1918964)
How it was run: as §1

[9] = Quantitative High-Throughput drug screen in 47 multiple myeloma cell lines against the NCATS MIPE library collection: INA6_PLB cell viability assay (AID 1918965; note: nearly all actives have a fitted effect of over 55% in size)
How it was run: (§4)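 CellTiter-Glo luminescence (ATP) after 48 h compound exposure, 37C/5% CO2; 500 cells/well; MIPE 4.0 approved/investigational drugs pinned in; DMSO = 100%, media only = 0% viability.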

[10] = Quantitative High-Throughput drug screen in 47 multiple myeloma cell lines against the NCATS MIPE library collection: H1112_PLB cell viability assay (AID 1918967; note: nearly all actives have a fitted effect of over 30% in size)
How it was run: as §1

[11] = Quantitative High-Throughput drug screen in 47 multiple myeloma cell lines against the NCATS MIPE library collection: Karpas25_ECACC cell viability assay (AID 1918968; note: nearly all actives have a fitted effect of over 35% in size)
How it was run: as §1

[12] = Quantitative High-Throughput drug screen in 47 multiple myeloma cell lines against the NCATS MIPE library collection: KMS27_JCRB cell viability assay (AID 1918970); conditions: KMS27 myeloma cells, CellTiter-Glo ATP viability, 48 h; viability (% of DMSO): at 45.8 µM (top of the series); note: nearly all actives have a fitted effect of over 30% in size
How it was run: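 Myeloma cells (500 per well) were exposed to MIPE 4.0 compounds for 48 h at 37 °C, 5% CO2; viability was read as ATP luminescence with CellTiter-Glo, normalized to DMSO-only (100%) and media-only (0%) wells.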

[13] = Quantitative High-Throughput drug screen in 47 multiple myeloma cell lines against the NCATS MIPE library collection: KMS12BM_JCRB cell viability assay (AID 1918971); note: nearly all actives have a fitted effect of over 35% in size
How it was run: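 Viability readout: CellTiter-Glo luminescence following 5 min room-temperature incubation with reagent. Prior exposure: 48 h, 37C, humidified 5% CO2, 500 cells per well.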

[14] = Quantitative High-Throughput drug screen in 47 multiple myeloma cell lines against the NCATS MIPE library collection: KMS12PE_JCRB cell viability assay (AID 1918972); note: nearly all actives have a fitted effect of over 30% in size
How it was run: as §4

[15] = Quantitative High-Throughput drug screen in 47 multiple myeloma cell lines against the NCATS MIPE library collection: ARP1_JJKsccF8 cell viability assay (AID 1918928; note: nearly all actives have a fitted effect of over 40% in size)
How it was run: as §3

[16] = Quantitative High-Throughput drug screen in 47 multiple myeloma cell lines against the NCATS MIPE library collection: JJN3_DSMZ cell viability assay (AID 1918966; note: nearly all actives have a fitted effect of over 50% in size)
How it was run: as §1

[17] = Quantitative High-Throughput drug screen in 47 multiple myeloma cell lines against the NCATS MIPE library collection: Karpas417_ECACC cell viability assay (AID 1918961); conditions: Karpas417 myeloma viability, CellTiter-Glo ATP luminescence, 48 h; viability (% of DMSO): at 45.8 µM (top of the series)
How it was run: as §4

[18] = Quantitative High-Throughput drug screen in 47 multiple myeloma cell lines against the NCATS MIPE library collection: KMS20_JCRB cell viability assay (AID 1918973); note: nearly all actives have a fitted effect of over 45% in size
How it was run: as §1
Potency is the fitted concentration of half-maximal effect.

CN1CCN(c2cccc(Nc3nc4c(-c5ccc(S(C)(=O)=O)cc5)cccn4n3)c2)CC1
inactive: Potency [11]
active: Potency [1] 4.18 µM | Potency [2] 4.18 µM | Potency [3] 1.32 µM | Potency [4] 0.833 µM | Potency [5] 1.66 µM | Potency [6] 2.35 µM | Potency [7] 2.96 µM | Potency [8] 0.662 µM | Potency [9] 0.59 µM | Potency [10] 2.35 µM | Potency [12] 1.32 µM | Potency [13] 9.35 µM | Potency [14] 0.833 µM

CC(C)c1onc(-c2c(Cl)cccc2Cl)c1COc1ccc(C=Cc2cccc(C(=O)O)c2)c(Cl)c1
inactive: Potency [1] | Potency [2] | Potency [15] | Potency [4] | Potency [5] | Potency [8] | Potency [9] | Potency [10] | Potency [12] | Potency [14]

Cc1cc2nc3c(=O)[nH]c(=O)nc-3n(CC(O)C(O)C(O)CO)c2cc1C (configuration not stated)
inactive: Potency [7] | Potency [9] | Potency [10] | Potency [11] | Potency [14]
active: Potency [1] 1.18 µM | Potency [15] 4.69 µM | Potency [16] 2.64 µM

CCNC(=O)[C@H]1O[C@@H](n2cnc3c(N)nc(NCCc4ccc(CCC(=O)O)cc4)nc32)[C@H](O)[C@H]1O
inactive: Potency [3] | Potency [4] | Potency [5] | Potency [7] | Potency [8] | Potency [10]
active: Potency [1] 0.0332 µM | Potency [2] 0.105 µM | Potency [17] 0.0296 µM | Potency [6] 0.0469 µM | Potency [9] 0.209 µM | Potency [16] 0.059 µM | Potency [11] 0.105 µM | Potency [13] 3.32 µM | Potency [14] 0.132 µM

CO[C@H]1O[C@@H]2O[C@@]3(C)CC[C@@H]4[C@@H](C)CC[C@@H]([C@H]1C)[C@@]24OO3
active: Potency [1] 1.48 µM | Potency [2] 1.87 µM | Potency [15] 16.6 µM | Potency [5] 1.32 µM | Potency [9] 0.469 µM | Potency [16] 5.9 µM | Potency [10] 7.43 µM | Potency [11] 1.18 µM

CC1CNc2c(cccc2S(=O)(=O)N[C@@H](CCCN=C(N)N)C(=O)N2CC[C@@H](C)C[C@@H]2C(=O)O)C1 (some centres not stated)
inactive: Potency [1] | Potency [3] | Potency [6] | Potency [7] | Potency [9] | Potency [16] | Potency [10] | Potency [11]
active: Potency [4] 23.5 µM | Potency [12] 14.8 µM

CN(C)CC[C@H](CSc1ccccc1)Nc1ccc(S(=O)(=O)NC(=O)c2ccc(N3CCN(Cc4ccccc4-c4ccc(Cl)cc4)CC3)cc2)cc1[N+](=O)[O-]
active: Potency [1] 5.9 µM | Potency [3] 8.33 µM | Potency [4] 0.0662 µM | Potency [5] 4.69 µM | Potency [17] 0.0935 µM | Potency [6] 5.26 µM | Potency [8] 1.48 µM | Potency [9] 18.7 µM | Potency [16] 8.33 µM | Potency [10] 0.0743 µM | Potency [11] 1.48 µM | Potency [12] 0.0187 µM | Potency [14] 0.0235 µM

CC(C)(C)c1[nH]cnc1C=c1[nH]c(=O)c(=Cc2ccccc2)[nH]c1=O
active: Potency [16] 0.0481 µM
inactive: Potency [2] | Potency [5] | Potency [7] | Potency [8]

CC[C@@H]([C@H](C)O)n1ncn(-c2ccc(N3CCN(c4ccc(OCC5CO[C@@](Cn6cncn6)(c6ccc(F)cc6F)C5)cc4)CC3)cc2)c1=O (some centres not stated)
inactive: Potency [6] | Potency [18]
active: Potency [2] 7.43 µM | Potency [4] 5.9 µM | Potency [5] 5.9 µM | Potency [7] 5.26 µM | Potency [9] 10.5 µM | Potency [16] 4.18 µM | Potency [11] 6.62 µM | Potency [13] 16.6 µM

NC(=O)c1nnn(Cc2cc(Cl)c(C(=O)c3ccc(Cl)cc3)c(Cl)c2)c1N
active: Potency [5] 5.9 µM | Potency [7] 26.4 µM | Potency [9] 14.8 µM | Potency [16] 20.9 µM | Potency [14] 6.62 µM
inactive: Potency [17] | Potency [6]

Cc1ccc(NC(=O)c2cccc(N(C)C)c2)cc1NC(=O)c1ccc(O)cc1
active: Potency [2] 0.235 µM | Potency [4] 5.9 µM | Potency [6] 13.2 µM | Potency [9] 16.6 µM | Potency [16] 23.5 µM | Potency [10] 0.166 µM | Potency [11] 0.118 µM | Potency [12] 1.05 µM | Potency [13] 7.43 µM

CCNC(=O)Nc1ccc(Oc2ncnc(N)c2C=NOC)cc1Cl
inactive: Potency [10]
active: Potency [2] 2.96 µM | Potency [15] 20.9 µM | Potency [4] 4.69 µM | Potency [5] 4.69 µM | Potency [7] 9.35 µM | Potency [8] 2.64 µM | Potency [13] 14.8 µM | Potency [14] 2.96 µM

Cc1ccccc1C(C(=O)NC1CCCCC1)N(C(=O)CNc1ccc(C#N)cc1)c1cccc(F)c1 (configuration not stated)
inactive: Potency [3] | Potency [4] | Potency [5] | Potency [7] | Potency [10] | Potency [11]
active: Potency [13] 2.96 µM

CCCCc1ccc(NS(=O)(=O)c2ccc(C)c(C(=O)N3CCN(c4cccc(C)c4C)CC3)c2)cc1
inactive: Potency [2] | Potency [3] | Potency [4] | Potency [5] | Potency [12]
active: Potency [15] 20.9 µM | Potency [7] 16.6 µM | Potency [16] 23.5 µM | Potency [13] 20.9 µM

CN(C)CCOc1cc(-c2cn[nH]c2)ccc1NC(=O)C1COc2ccccc2O1 (configuration not stated)
active: viability (% of DMSO) [17] 64.1% | Potency [7] 18.7 µM | Potency [9] 13.2 µM
inactive: Potency [3] | Potency [4] | Potency [6] | Potency [10]

Cn1cnc(-c2cc3nccc(Oc4ccc(NC(=S)NC(=O)Cc5ccccc5)cc4F)c3s2)c1
active: Potency [3] 18.7 µM | Potency [9] 6.62 µM | Potency [16] 16.6 µM | Potency [12] 23.5 µM | Potency [18] 13.2 µM

CCC(=C(CC)c1ccc(O)cc1)c1ccc(O)cc1
inactive: Potency [6] | Potency [7] | Potency [18]
active: Potency [15] 18.7 µM | Potency [4] 16.6 µM | Potency [5] 18.7 µM | Potency [8] 16.6 µM | Potency [16] 9.35 µM | Potency [10] 18.7 µM | Potency [13] 13.2 µM | Potency [14] 13.2 µM
